Each structure is given as a SMILES string. Potency and affinity values are given separately.

The values below come from ChEMBL document CHEMBL4513141, “CO-ADD screening of NIH (USA) - Clinical Collection” (2021).

The test system of the test is Klebsiella pneumoniae. To be noted: Concentration 20 uM; ASSAY_TEST Inhibition of Bacterial Growth; detection method Absorption (OD600); MEDIA CAMHB; plate type 384well; NBS; CORNING #3640; time 18 hr.
For `CCCNCC(O)COc1ccccc1C(=O)CCc1ccccc1` (stereo unspecified) [PROPAFENONE], the Inhibition is 6.97%.

Consider `CCc1nn(CCCN2CCN(c3cccc(Cl)c3)CC2)c(=O)n1CCOc1ccccc1.Cl` [NEFAZODONE HYDROCHLORIDE], for which the Inhibition is 1.06%.

As for `Cl.O.O=C(c1ccc(F)cc1)C1CCN(CCn2c(=S)[nH]c3ccccc3c2=O)CC1`, the Inhibition is 11.14%.

As to `CN(C)CCCN1c2ccccc2Sc2ccc(Cl)cc21.Cl` [CHLORPROMAZINE HYDROCHLORIDE], the Inhibition is recorded as 12.47%.

In the case of `O=C(CCCN1CC=C(n2c(=O)[nH]c3ccccc32)CC1)c1ccc(F)cc1` [DROPERIDOL], the Inhibition stood at 9.88%.

Turning to `CCC(=O)OCC(=O)[C@@]1(OC(=O)CC)[C@@H](C)C[C@H]2[C@@H]3CCC4=CC(=O)C=C[C@]4(C)[C@@]3(Cl)[C@@H](O)C[C@@]21C` [BECLOMETHASONE DIPROPIONATE], the Inhibition was 7.24%.

Consider `Cl.O=C1[C@H]2CCCC[C@H]2C(=O)N1CCCCN1CCN(c2nsc3ccccc23)CC1`, for which the Inhibition amounted to 9.66%.

Regarding `CC(=O)S[C@@H]1CC2=CC(=O)CC[C@]2(C)[C@H]2CC[C@@]3(C)[C@@H](CC[C@@]34CCC(=O)O4)[C@H]12` [SPIRONOLACTONE], the Inhibition came to 18.33%.

Turning to `O=C(O[C@H]1[C@H](Oc2ccccc2COC(=O)C2(O)C=CCCC2=O)O[C@H](CO)[C@@H](O)[C@@H]1O)c1ccccc1` (stereo partly specified) [TREMULACIN], the Inhibition was 9.15%.

Regarding `Cl.Nc1nc2ccc(OC(F)(F)F)cc2s1`, the Inhibition turned out to be 11.2%.

As for `Cl.Clc1ccc2nsnc2c1NC1=NCCN1` [TIZANIDINE HYDROCHLORIDE], the Inhibition is 10.36%.

Regarding `Cl.Clc1ccccc1CN1CCc2sccc2C1` [TICLOPIDINE HYDROCHLORIDE], the Inhibition was -0.77%.

As for `Cc1cccc(Nc2ccncc2S(=O)(=O)NC(=O)NC(C)C)c1` [TORSEMIDE], the Inhibition is 8.97%.

Take `COc1ccc(-c2cc(=O)c3c(OC)c(OC)c(OC)c(OC)c3o2)cc1OC` [NOBILETIN]: the Inhibition is 4.76%.

With `COCCOC(=O)C1=C(C)NC(C)=C(C(=O)OC(C)C)C1c1cccc([N+](=O)[O-])c1` (stereo unspecified) [NIMODIPINE], the Inhibition was found to be 1.9%.

In the case of `CCCN1CCCC[C@H]1C(=O)Nc1c(C)cccc1C.Cl` [ROPIVACAINE HYDROCHLORIDE], the Inhibition turned out to be 12.03%.

Regarding `COC1=CC(=O)C[C@@H](C)[C@]12Oc1c(Cl)c(OC)cc(OC)c1C2=O` [GRISEOFULVIN], the Inhibition was 11.08%.

For `CCOC(=O)N1CCC(=C2c3ccc(Cl)cc3CCc3cccnc32)CC1` [LORATADINE], the Inhibition amounted to 12.62%.

As for `CCC(C)(C)C(=O)O[C@H]1C[C@@H](C)C=C2C=C[C@H](C)[C@H](CC[C@@H]3C[C@@H](O)CC(=O)O3)[C@H]21` [SIMVASTATIN], the Inhibition was -2.13%.

As to `CC(=O)CCCCn1c(=O)c2c(ncn2C)n(C)c1=O` [PENTOXIFYLLINE], the Inhibition came to 12.41%.

With `CC(C)[C@H]1CC[C@H](C(=O)N[C@H](Cc2ccccc2)C(=O)O)CC1` [NATEGLINIDE], the Inhibition came out at 12.08%.

Take `C#C[C@]1(O)CC[C@H]2[C@@H]3CCc4cc(O)ccc4[C@H]3CC[C@@]21C` [ETHINYL ESTRADIOL]: the Inhibition came to 16.78%.

Take `CCC1(c2ccccc2)C(=O)NCNC1=O` [PRIMIDONE]: the Inhibition came out at 7.75%.

Consider `Cc1ccc(N(CC2=NCCN2)c2cccc(O)c2)cc1` [PHENTOLAMINE], for which the Inhibition is recorded as 6.34%.

Take `O=c1c(O[C@@H]2O[C@H](CO)[C@@H](O)[C@H](O)[C@H]2O)c(-c2ccc(O)c(O)c2)oc2cc(O)cc(O)c12` [ISOQUERCETIN]: the Inhibition worked out at 10.08%.

Take `C=C1/C(=C\C=C2/CCC[C@]3(C)[C@@H]([C@H](C)/C=C/[C@@H](O)C4CC4)CC[C@@H]23)C[C@@H](O)C[C@@H]1O` [CALCIPOTRIENE]: the Inhibition came out at 16.21%.

`Nc1ncnc2c1ncn2[C@@H]1O[C@H](CO)C[C@@H]1O.O`: the Inhibition turned out to be 6%.

Take `CC1CCN(CCCC(=O)c2ccc(F)cc2)CC1.Cl`: the Inhibition is 24.05%.

In the case of `CCN1CCC[C@H]1CNC(=O)c1cc(S(N)(=O)=O)ccc1OC` [LEVOSULPIRIDE], the Inhibition is listed as 18.7%.

As to `CN1CCc2cc(Cl)c(O)cc2[C@@H](c2ccccc2)C1.Cl`, the Inhibition was 8.81%.

Consider `CC(C)[N+](C)(CCOC(=O)C1c2ccccc2Oc2ccccc21)C(C)C.[Br-]` [PROPANTHELINE BROMIDE], for which the Inhibition was 18.08%.

One may read the Inhibition as the relative decrease from the control value, in per cent.
